# The supplement of paper PMC10646978
# ± gives the standard deviation.
# Columns and labels:
# Details in all cases: modulator concentration 10 µM
# [1] = test system: RAW-Dual (murine macrophage reporter line); experiment: NF-kB reporter (SEAP) activity fold change vs agonist alone; higher = enhanced NF-kB activity
# Procedure, shortened: (§1)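 RAW-Dual murine macrophage reporter cells were plated at 50 000 per well in 384-well plates, pin-transferred compound to 10 μM final, and pre-incubated for 1 hour at 37 °C before a PRR agonist was added and the cells incubated overnight. NF-κB activity was read from supernatant SEAP with QUANTI-Blue at 620 nm absorbance, and IRF activity from Lucia luciferase with QUANTI-Luc by luminescence. Each signal was expressed as fold change by dividing by the mean agonist-only control on the same plate. Two replicate plates were averaged, with errors obtained by propagation.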
# [2] = test system: RAW-Dual (murine macrophage reporter line); experiment: IRF reporter (Lucia luciferase) activity fold change vs agonist alone; higher = enhanced IRF activity
# Procedure, shortened: as §1
# [3] = test system: RAW-Dual (murine macrophage reporter line); experiment: viability score (confluency relative to resting cells, overnight) (fraction); higher = more viable, active = viable (0.7 or more)
# Procedure, shortened: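 RAW-Dual macrophages in 384-well plates were exposed overnight to compound at 10 μM final. Confluency was imaged with IncuCyte, and two confluency masks were generated with IncuCyte software over all imaged wells. The viability score is confluency expressed relative to resting cells. Compounds were called viable if both masks exceeded 70% of resting cells.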
# [4] = agonist: CpG ODN 1826 0.5 ug/mL
Structure (SMILES),"NF-kB reporter [1, 4]",NF-kB reporter ([1]; agonist: LPS 0.1 ug/mL),NF-kB reporter ([1]; agonist: MPLA […]),IRF reporter ([2]; agonist: 3'3'-cGAMP 10 ug/mL),IRF reporter ([2]; agonist: LPS 0.1 ug/mL),IRF reporter ([2]; agonist: MPLA […]),viability score [3]
Cc1ccccc1C(OCCN(C)C)c1ccccc1.O=C(O)CC(O)(CC(=O)O)C(=O)O (centres undefined),1.35 ± 0.36,1.34 ± 0.23,2.11 ± 1,0.582 ± 0.024,1.51 ± 0.14,1.25 ± 0.12,0.981 (active)
O=C(NC1CCN(c2ccc(C(F)(F)F)cn2)C1)c1nc2ccccc2s1 (centres undefined),1.09 ± 0.056,1.05 ± 0.088,0.909 ± 0.081,0.953 ± 0.049,1.27 ± 0.076,1.11 ± 0.28,0.983 (active)
COc1ccc(OC)c(S(=O)(=O)NCC2CC(=O)N(c3ccc(Cl)cc3)C2)c1 (centres undefined),0.857 ± 0.039,0.968 ± 0.12,0.911 ± 0.052,0.762 ± 0.035,1.27 ± 0.23,1.21 ± 0.35,1.01 (active)
CNCCC[C@]12CC[C@H](c3ccccc31)c1ccccc12 [Prestw-346],0.726 ± 0.082,0.842 ± 0.063,0.93 ± 0.095,1.12 ± 0.07,1.41 ± 0.14,1.59 ± 0.26,0.962 (active)
Cc1ccc(OCC(O)CN2CCCCC2)c(C)c1.Cl (centres undefined),0.868 ± 0.15,1.05 ± 0.12,1.01 ± 0.15,0.857 ± 0.056,1.21 ± 0.12,1.28 ± 0.2,0.809 (active)
O=[N+]([O-])c1ccccc1S(=O)(=O)N1CCCC1,0.974 ± 0.11,1.06 ± 0.065,0.907 ± 0.055,0.921 ± 0.042,1.34 ± 0.087,1.23 ± 0.25,1.01 (active)
Cc1ccc(OCCSc2nc3ccccc3c(=O)[nH]2)cc1C,0.728 ± 0.2,1.11 ± 0.13,1.02 ± 0.13,0.886 ± 0.025,1.03 ± 0.22,1.19 ± 0.24,0.818 (active)
CC(O)Cn1cnc2c1c(=O)n(C)c(=O)n2C (centres undefined),1.06 ± 0.082,1.06 ± 0.065,1.01 ± 0.036,0.99 ± 0.07,0.972 ± 0.11,0.957 ± 0.11,0.998 (active)
CCOc1ccccc1NC(=O)Nc1ccc2c(c1)CC(=O)N2CC,1.17 ± 0.083,0.945 ± 0.092,0.998 ± 0.028,0.694 ± 0.037,0.844 ± 0.077,0.797 ± 0.089,0.998 (active)
CC(=O)Nc1ccc(C(=O)CSc2nnc[nH]2)cc1,0.771 ± 0.06,0.877 ± 0.072,1.01 ± 0.087,0.916 ± 0.045,1.33 ± 0.086,1.47 ± 0.14,1.01 (active)
COc1cc2c(Nc3ccc(Br)cc3F)ncnc2cc1OCC1CCN(C)CC1,0.825 ± 0.04,1.01 ± 0.11,1.11 ± 0.094,0.975 ± 0.048,1.11 ± 0.17,1.29 ± 0.35,0.91 (active)
Cc1ccc(NC(=O)CN2C(=O)c3ccccc3C2=O)c(C(=O)O)c1,0.789 ± 0.077,0.894 ± 0.057,1.05 ± 0.091,0.982 ± 0.049,1.32 ± 0.098,1.5 ± 0.18,1.02 (active)
O=C(NC(=S)c1c(-c2ccccc2)cc2ccccn12)c1ccccc1,0.746 ± 0.058,0.786 ± 0.038,0.883 ± 0.078,0.516 ± 0.03,1.18 ± 0.086,1.36 ± 0.18,1.01 (active)
O=S(=O)(NC1CC1)c1cnn(-c2ccccc2)c1,0.903 ± 0.048,0.908 ± 0.073,1.08 ± 0.079,1.07 ± 0.062,1.3 ± 0.3,1.52 ± 0.57,0.964 (active)
CCCOCCOC(=O)C1=C(C)NC2=C(C(=O)CCC2)C1c1ccc(F)c(F)c1 (centres undefined),0.971 ± 0.081,1.07 ± 0.1,0.851 ± 0.07,1.09 ± 0.042,1.41 ± 0.1,1.2 ± 0.12,1.01 (active)
CC(=NN1CCN(Cc2cccc3ccccc23)CC1)c1ccc(Br)cc1,1.08 ± 0.12,1.04 ± 0.071,1.08 ± 0.044,1 ± 0.13,1.05 ± 0.12,1.11 ± 0.29,1 (active)
S=C(NCc1ccc2c(c1)OCO2)N1CCN(c2ncnc3c2oc2ccccc23)CC1,0.943 ± 0.19,1.6 ± 0.5,2.24 ± 0.18,0.623 ± 0.021,1.35 ± 0.27,1.96 ± 0.42,0.958 (active)
O=C(NCCN1CCOCC1)c1ccc(F)cc1,1.11 ± 0.1,0.995 ± 0.094,1.01 ± 0.039,1.05 ± 0.17,1.03 ± 0.053,1 ± 0.12,0.986 (active)
CC1(C)CCCC2(C)C1CCC1(C)OC(=O)CC12 (centres undefined),0.532 ± 0.077,0.669 ± 0.11,0.762 ± 0.026,0.943 ± 0.11,0.929 ± 0.07,1.37 ± 0.18,0.159 (inactive)
Cl.N=C(N)NC(=O)c1nc(Cl)c(N)nc1N,1.2 ± 0.18,1.15 ± 0.22,0.891 ± 0.063,0.984 ± 0.03,1.4 ± 0.25,1.3 ± 0.12,0.988 (active)
COC(=O)C1C(=O)C(=CNc2ccccc2O)C(=O)CC1(C)C (centres undefined),1.66 ± 0.29,1.53 ± 0.13,2.44 ± 0.19,0.183 ± 0.011,1.19 ± 0.11,1.02 ± 0.14,0.557 (inactive)
O=C(O)c1cc(O)ccc1O,0.972 ± 0.11,1.03 ± 0.055,0.977 ± 0.023,1.03 ± 0.078,0.969 ± 0.032,0.932 ± 0.11,0.996 (active)
OCCSCCc1ccncc1,1.03 ± 0.083,1.05 ± 0.086,1.01 ± 0.047,1.02 ± 0.23,0.995 ± 0.07,1.02 ± 0.17,1 (active)
Nc1ncnc2c1ncn2C1OC(CO)C(O)C1O (centres undefined),0.951 ± 0.078,0.93 ± 0.079,1.29 ± 0.13,1.15 ± 0.043,1.2 ± 0.22,1.23 ± 0.27,1.04 (active)
Cc1nnc(NN=Cc2ccc(Cl)c([N+](=O)[O-])c2)[nH]c1=O,1.08 ± 0.12,1.02 ± 0.088,1.09 ± 0.045,1.01 ± 0.17,1 ± 0.082,1.07 ± 0.13,0.997 (active)
O=C(C(Cl)Cl)N1CCN(Cc2ccccc2)CC1,0.881 ± 0.068,0.67 ± 0.077,0.709 ± 0.072,0.712 ± 0.032,1.25 ± 0.18,1.28 ± 0.24,1.01 (active)
CC(NC(=O)c1nc2ccccc2[nH]1)c1ccc(Br)cc1 (centres undefined),1.07 ± 0.11,0.938 ± 0.061,0.985 ± 0.047,1 ± 0.14,1 ± 0.073,1.13 ± 0.19,1 (active)
